Experimental data reported in PMC4552634, “A New Set of Chemical Starting Points with Plasmodium falciparum Transmission-Blocking Potential for Antimalarial Drug Discovery” (PLoS ONE, 2015).
The campaign covered roughly 13,000 compounds. About 3,200 (25%) showed an effect of 50% or more. Some of the results follow.

These compounds were tested on P. falciparum stage V gametocytes. Conditions: 48 h, 5 µM; inhibitor.
Design: BacTiter-Glo ATP luminescence viability of purified stage V gametocytes in 384-well plates, per cent inhibition versus DMSO

| Structure (SMILES) | % Inhibition |
| --- | --- |
| O=C(Cn1c(CCc2cccc(F)c2F)cc(=O)c2ccccc21)N(Cc1ccc(-c2ccc(C(F)(F)F)cc2)cc1)C1CCN(CCN2CCOCC2)CC1 [TCMDC-136026] | 47.65% |
| O=C(Nc1ccc(-c2nc3ccccc3[nH]2)cc1)c1ccc(Cl)s1 [TCMDC-123725] | -15.63% |
| Oc1cccc2ccc(Nc3ccccn3)nc12 [TCMDC-125567] | 43.59% |
| Fc1cc(Cl)ccc1Nc1ccnc2cc(-c3ccc(CN4CCSCC4)o3)ccc12 [TCMDC-138392] | 1.462% |
| O=C(/C=C/c1ccc(Cl)c(Cl)c1)NCCCCCN1CCC(NC(=O)Nc2ccc3c(c2)OCO3)CC1 [TCMDC-135718] | -35.92% |
| COC(=O)c1ccc(NC(=O)Nc2cccc(CCNCc3ccccc3)c2)cc1 [TCMDC-141910] | 76.66% |
| Cc1ccc(Cc2c(N)nc3nc(N)nc(N)c3c2C)cc1 [TCMDC-138063] | 9.056% |
| Cc1[nH]cc(Br)c(=O)c1-c1ccc(Oc2ccc(OC(F)(F)F)cc2)cc1 [TCMDC-136197] | -4.559% |
| Cc1cccc2nc(-c3ccc(-c4ccc(CNCCCNS(C)(=O)=O)cc4)s3)[nH]c12.O=C(O)C(F)(F)F [TCMDC-133085] | 13.51% |
| COc1ccc(C2=[N+]([O-])c3ccccc3C2=O)cc1 [TCMDC-123940] | -13.17% |
| COc1ccc(CCNCc2ccc3nc(N)cc(C)c3c2)cc1 [TCMDC-138093] | 96.45% |
| O=C(Cc1cccnc1)Nc1cccc(-c2cccc(-c3nc4ccc(C(F)(F)F)cc4[nH]3)c2)c1 [TCMDC-136815] | 21.33% |
| N#Cc1cccc(CNC(=O)c2cccc(Nc3ccnc4ccc(F)cc34)c2)c1 [TCMDC-136309] | 21.53% |
| CCOc1ccc(C2CCN(CCCCNC(=O)c3ccc(NC(=O)c4ccc(Cl)cc4)cc3)CC2)c(OCC)c1 [TCMDC-138260] | 93.19% |
| CCN(C)CCCn1c(N(C)C)nc2cc(-n3cnc4cc(-c5ccc(Cl)cc5)sc4c3=O)ccc21 [TCMDC-138926] | -50.75% |
| O=C(NCC1CCN(Cc2cccc(C(F)(F)F)c2)C1)c1cc(-c2cccc(Cl)c2)cs1 (centres unmarked) [TCMDC-134485] | 50.21% |
| Cc1cc(N2CCCC2)nc(Nc2ccc(NC(=O)c3ccccc3C)cc2)n1 [TCMDC-124711] | -8.542% |
| CN(C)C(=O)c1cc(CNCc2ccccc2)ccc1-c1cccc(CNCc2ccc(-c3ccccc3)cc2)c1 [TCMDC-139617] | 33.8% |
| CC1(C)CCNc2cc(NC(=O)c3ccc(-c4ncccc4C(F)(F)F)cc3)ccc21 [TCMDC-133353] | 8.36% |
| C=CCOC(=O)N1CCC(CNCc2cccc(-c3ccc(-c4nc5ccccc5[nH]4)s3)c2)C1.O=C(O)C(F)(F)F (stereo not drawn) [TCMDC-133036] | 38.09% |
| COc1cccc2c(NCCNc3ccnc4c(OC)cccc34)ccnc12 [TCMDC-137880] | 30.12% |
| CCOc1cc(C(=O)Nc2cccnc2)ccc1-c1nc2cc(Cl)c(Cl)cc2[nH]1 [TCMDC-140059] | 1.839% |

| Structure (SMILES) | % Inhibition |
| --- | --- |
| CCCc1cc(NCC)nc(Nc2ccc(F)cc2)n1 [TCMDC-134011] | 18.21% |
| CC(C)(CNC(=O)/C=C/c1ccc(Cl)c(Cl)c1)CNc1cc(=O)c2ccccc2[nH]1 [TCMDC-139404] | -42.09% |
| NC(N)=NC(=O)Nc1cc(F)c(Cl)c(Br)c1 [TCMDC-137510] | -16.64% |
| COc1ccc(Cc2nc3c(n2C(C)=O)SC(c2ccc(Cl)c(Cl)c2)=NN3C(C)=O)cc1 [TCMDC-125189] | 18.21% |
| COc1cc2c(cc1OCCN1CCC(N3CCCCC3)CC1)N(C(=O)/C=C/c1ccccc1OC(F)(F)F)CC2 [TCMDC-141018] | 57.17% |
| O=C(NC1CCN(c2ccnc3cc(Cl)ccc23)C1)c1cccc(F)c1 (stereo not drawn) [TCMDC-133656] | 0.5042% |
| CN(C)CCCn1cc(C(=O)OC2CC3CCC(C2)N3C)c2cc(-c3ccccc3)ccc21 (stereo not drawn) [TCMDC-139094] | 100.6% |
| COc1cc2nccc(Nc3ccc(NC(=O)c4ccc(C)cc4)c(O)c3)c2cc1OC.Cl [TCMDC-138197] | 20.08% |
| CCCC(C)Nc1nc(C)cc(N[C@@H](Cc2ccccc2)C(=O)Nc2ccccc2)n1 (stereo partly drawn) [TCMDC-134767] | -30.62% |
| c1ccc(N2CCN(c3cc(-c4cccnc4)nc(-c4ccncc4)n3)CC2)nc1 [TCMDC-125418] | 44.02% |
| O=C(Nc1cccc(Cl)c1Cl)N[C@H]1CCN(CCCCCNC(=O)C2CC2c2ccc(Cl)c(Cl)c2)C1 (some centres unmarked) [TCMDC-136267] | -46.93% |
| CN(C)C(=O)c1ccc(CN(Cc2ccc(OC(C)(C)C)cc2)Cc2ccc3c(c2)OCCO3)cc1 [TCMDC-136615] | 62.57% |
| CCCCCCc1cnc2nc(N)nc(N)c2c1C [TCMDC-138065] | 8.256% |
| COc1ccc2nccc([C@@H](O)CNCCCN(C)CCOc3cc(F)cc(F)c3)c2c1 [TCMDC-141051] | 75.1% |
| Cc1[nH]c(C)c(-c2ccc(C(=O)c3ccccc3)cc2)c(=O)c1Br [TCMDC-137419] | 74.6% |
| CSc1cccc(Nc2nc3ccc(S(=O)(=O)NC(C)C(C)C)cc3n2[C@H](C)C(C)(C)C)c1 (stereo partly drawn) [TCMDC-136239] | -63.84% |
| O=C(COC(=O)c1cccc(S(=O)(=O)N2CCc3ccccc32)c1)NNC(=O)c1cccs1 [TCMDC-124334] | 26.4% |
| O=C(NCCN1CCCCC1)c1ccc(Nc2nccc(Nc3ccc(Oc4ccccc4)cc3)n2)cc1 [TCMDC-138608] | -29.44% |
| CCN(CC)c1nc(N)c2c(N)nc3c(c2c1C#N)C(=O)CN3Cc1ccccc1 [TCMDC-125024] | 94.19% |
| CS(=O)(=O)Nc1ccc2c(C3CCN(CCC4CCN(C(=O)/C=C/c5ccc(Cl)c(Cl)c5)CC4)CC3)c[nH]c2c1 [TCMDC-139956] | 32.42% |
| COc1cccc(C(C)(C)NC[C@@H](O)[C@H](Cc2ccccc2)NC(=O)c2cc(C3CCCC3)cc(N3CCCCS3(=O)=O)c2F)c1 [TCMDC-135510] | 45.23% |
| CC(C)CCCC(C)(C)NC[C@@H](O)[C@H](Cc1ccccc1)NC(=O)c1cc(NC(C)C)cc(N2CCCCS2(=O)=O)c1F [TCMDC-135540] | 50.35% |
